In PubChem BioAssay (NCATS):
Records with an inconclusive call do not appear. Entries that show only a call come without a potency. Activity calls are given as the source filed them. Calls come from the whole dose curve; as a rule, active = well fitted curve in the direction sought with a large enough effect; inconclusive = small, poorly fitted or top-dose-only effect, or another doubt; inactive = no such curve, though single readings can be large; an effect the other way counts as inactive or inconclusive. Bridge positions count the residues as written; N and C are the ends. Square brackets hold non-standard residues; d marks the D form. Side chains are listed from the residue outwards. Peptide text beside a SMILES is read from it. * marks the point of attachment. Phg(4-OMe) = COc1ccc([C@H](N)C(=O)O)cc1; d(aIle) = CC[C@H](C)[C@@H](N)C(=O)O; d(aThr) = C[C@@H](O)[C@@H](N)C(=O)O; NMeF = CN[C@@H](Cc1ccccc1)C(=O)O; Isobutyryl = CC(C)C(=O)*

Experiment: qHTS for activators of Nrf2/ARE signaling pathway screened against the NCATS CANVASS Library (AID 1347391); note: nearly all actives have a fitted effect of over 60% in size; note: potency is the fitted concentration of half-maximal effect
Details: ARE-bla HepG2, beta-lactamase reporter, 16 h; series mostly up to 46.1 µM
Summary of the method: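 Beta-lactamase reporter signal, read as 460 and 530 nm emission under 405 nm excitation after 2 h CCF4 loading, reflected ARE activation in HepG2 cells treated 16 h with an 11-point series.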

| SMILES | Potency |
| --- | --- |
| COc1ccc2[nH]c3c(c2c1)CCN1C[C@H]2C[C@@H](OC(=O)c4cc(OC)c(OC)c(OC)c4)[C@H](OC)[C@@H](OC)[C@H]2C[C@H]31 | inactive |
| O[C@H]1c2ccccc2-c2c3c(cc4c2[C@@H]1NCC4)OCO3 | 18.6 µM (active) |
| CC(C)=CC[C@H]1C[C@@]2(CC=C(C)C)C(=O)[C@](CC=C(C)C)(C(=O)C(C(=O)c3ccccc3)=C2O)C1(C)C | inactive |
| C[C@]12CC[C@]3(C1)[C@H](CC2=O)C[C@@H](OC(=O)c1ccccc1)[C@H]1[C@](C)(C(=O)O)CCC[C@@]13C | 3.71 µM (active) |
| CC(=O)O[C@H]1c2ccccc2-c2c3c(cc4c2[C@@H]1N(C(C)=O)CC4)OCO3 | 8.31 µM (active) |
| C=C1CC[C@@H](Br)C(C)(C)[C@]12CC=C(C)C(=O)C2 | 16.6 µM (active) |
| C[C@H]1C=C[C@H]2CCCC[C@@H]2[C@H]1C(=O)[C@H]1CC2=C(C(=O)O)CCN2C1=O | 16.6 µM (active) |
| C/C=C1/CN2C3CC1C1C=CC(=O)N4c5ccccc5[C@@]3(C[C@@H]2C2=C[C@H]3C5CC6N(CC[C@@]67c6ccccc6N(C2=O)[C@@H]37)C/C5=C/C)[C@H]14 (some centres not stated) | 3.31 µM (active) |
| CC(C)=CCC[C@]12c3cc4c(cc3CC[C@@]1(C)[C@H](C)CC[C@@H]2O)[nH]c1ccccc14 | inactive |
| Oc1ccc(C2Oc3cc(O)c4c(c3[C@@H]2c2cc(O)cc(O)c2)[C@H]2C(c3ccc(O)cc3)c3c(O)cc5c(c3[C@H]2C4c2ccc(O)cc2)[C@H](c2cc(O)cc(O)c2)C(c2ccc(O)cc2)O5)cc1 (some centres not stated) | inactive |
| COc1cc(O)c(C(=O)[C@@H]2[C@H](CC=C(C)C)C(C)=CC[C@H]2c2ccccc2)c(O)c1 | inactive |
| COc1cc(/C=C/C(=O)OC[C@@H](Cc2ccc(O)c(OC)c2)[C@@H](COC(=O)/C=C/c2ccc(O)c(OC)c2)Cc2ccc(O)c(OC)c2)ccc1O | inactive |
| C=CC(CCCCC)C1C(=O)NC(=O)C1C(=O)C1C2C(C)CC(C(=O)O)CC2CC1(O)C(=O)/C=C/C (configuration not stated) | 2.09 µM (active) |
| COc1c(O)cc2c(c1O)C(=O)c1c(coc1C)C2=O | 7.41 µM (active) |
| CC(C)C[C@@H]1c2c(O)c(C=O)c(O)c(C=O)c2O[C@]2(C)C=C[C@@H](C(C)C)C[C@H]12 | inactive |
| CO[C@H]1[C@@H](OC(=O)/C(C)=C\[C@@H]2O[C@@H]2[C@H]2O[C@H]2C)[C@H](O)[C@H](OCC23C[C@@H]4[C@H](C)CC[C@H]4C4(C=O)CC2C=C(C(C)C)C34C(=O)O)O[C@@H]1C (some centres not stated) | 16.6 µM (active) |
| C/C=C/C1C=CC2CC(C)CC(C)C2C1C(=O)CC(=O)NC(CO)C/C=C/CCCCC (configuration not stated) | 16.6 µM (active) |
| CC[C@H]1[C@H](C)[C@H](c2cc(OC)c(OC)cc2OC)[C@@H](C)[C@H](c2cc(OC)c(OC)cc2OC)[C@@]12C=C(OC)C(=O)C=C2OC | 14.8 µM (active) |

Experiment: qHTS for activators of dead-cell proteases activity screened against the NCATS CANVASS Library (AID 1347392);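 note: luminescence from protease leaking out of membrane-damaged cells cleaving impermeant substrate; rising signal means more cytotoxicity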
Details: HepG2 cytotoxicity, dead-cell protease luminescence, 5 h; series mostly up to 46.1 µM
Summary of the method: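 HepG2, 2000 cells/well, 18 h attach; cpd 11-pt, 5 h 37C 5% CO2; CytoTox-Glo (AAF-aminoluciferin) 15 min RT; luminescence read.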

| SMILES | Potency |
| --- | --- |
| Cc1occ2c1C(=O)c1c(cc(O)c(O)c1O)C2=O | inactive |
| O=C1CC2OCC=C3CN4C5CC3C2[C@@H]2N1c1ccccc1[C@]52C[C@@H]4C1=C[C@H]2C3CC4N(CC[C@@]45c4ccccc4N(C1=O)[C@@H]25)C/C3=C/CO (some centres not stated) | inactive |
| CCC(=O)CCCCC[C@@H]1NC(=O)[C@H]2CCCCN2C(=O)[C@H](C(C)C)NC(=O)[C@H](Cc2cn(OC)c3ccccc23)NC1=O | inactive |
| C/C(=C\[C@H](C)C(=O)CCCC1CC(=O)NC(=O)C1)[C@@H]1OC(=O)/C=C/CC/C=C/[C@H](O)[C@@H](O)[C@@H]1C | inactive |
| C=CC(CCCCC)C1C(=O)NC(=O)C1C(=O)C1C(/C=C/C)C=CC2CC(C(=O)O)CC(C)C21 (configuration not stated) | inactive |
| C=C1CC[C@@H](O[C@H]2C[C@@](O)([C@H](C)NC(=O)c3[nH]c(C)c(Cl)c3Cl)[C@H](O)[C@@H](C)O2)[C@@H]2C=C[C@H](C)C(/C(O)=C3/C(=O)[C@H](C(C)C)N([C@@H]4O[C@H](C)[C@H](OC(N)=O)[C@H](OC(C)=O)[C@@H]4OC)C3=O)[C@@H]12 (some centres not stated) | inactive |
| CC[C@H](C)[C@H]1NC(=O)[C@@H](NC(=O)C(C)C)[C@@H](C)OC(=O)[C@H](COC(=O)CNC(C)=O)NC(=O)[C@@H]([C@@H](C)O)NC(=O)[C@H](Cc2ccccc2)N(C)C(=O)[C@H](c2ccc(OC)cc2)NC1=O (Isobutyryl-T[d(aIle)][Phg(4-OMe)][NMeF][d(aThr)]S([Gly-Ac]); ester 1-C) | inactive |
| C[n+]1cc2cc(C(N)=O)[nH]c3c(=N)c(Cl)c(N)c1c23 | inactive |
| C/C1=C/[C@@H](C)[C@H](O)[C@@H](O)/C=C/CC/C=C/C(=O)O[C@@H]1[C@H](C)C(=O)CCCC1CC(=O)NC(=O)C1 | inactive |
| CC(=O)Oc1cc2c(c(OC(C)=O)c1C1CCc3cc(Cl)c(Cl)n31)C(=O)n1c-2cc(Cl)c1Cl (configuration not stated) | inactive |
| O[C@H]1c2ccccc2-c2c3c(cc4c2[C@@H]1NCC4)OCO3 | inactive |
| CC(C)=CC[C@H]1C[C@@]2(CC=C(C)C)C(=O)[C@](CC=C(C)C)(C(=O)C(C(=O)c3ccccc3)=C2O)C1(C)C | inactive |
| C[C@]12CC[C@]3(C1)[C@H](CC2=O)C[C@@H](OC(=O)c1ccccc1)[C@H]1[C@](C)(C(=O)O)CCC[C@@]13C | inactive |
| CC(=O)O[C@H]1c2ccccc2-c2c3c(cc4c2[C@@H]1N(C(C)=O)CC4)OCO3 | inactive |
| C=C[C@](Cl)(CBr)CCC=C(C)C | inactive |
| COc1cc2c(cc1OC)[C@@H](c1ccc3c(c1)OCO3)C(C)C(C)C2=O (some centres not stated) | inactive |
| C/C(=C\[C@H](C)C(=O)/C=C/CC1CC(=O)NC(=O)C1)[C@@H]1OC(=O)/C=C/CC/C=C/C[C@@H](O)[C@@H]1C | inactive |
| CC(C)[C@]12CC[C@@]3(C)[C@H](C)CC[C@H](O)[C@@]3(CC1)c1cc3c(cc12)[nH]c1ccccc13 | inactive |
| COc1cc(O)c(C(=O)[C@@H]2[C@H](CC=C(C)C)C(C)=CC[C@H]2c2ccccc2)c(O)c1 | inactive |
| C=C(C)CC[C@H](Cc1c(O)cc(O)c2c1O[C@H](c1ccc(O)cc1)CC2=O)C(=C)C | inactive |
| C=CC(CCCCC)C1C(=O)NC(=O)C1C(=O)C1C2C(C)CC(C(=O)O)CC2CC1(O)C(=O)/C=C/C (configuration not stated) | inactive |
| C[C@]12CCC[C@](C)(C(=O)O)[C@@H]1CC[C@@]1(C)c3cocc3CC[C@H]21 | inactive |
| CC(C)C[C@@H]1c2c(O)c(C=O)c(O)c(C=O)c2O[C@]2(C)C=C[C@@H](C(C)C)C[C@H]12 | inactive |
| C/C=C/C1C=CC2CC(C)CC(C)C2C1C(=O)CC(=O)NC(CO)C/C=C/CCCCC (configuration not stated) | inactive |
